# The supplement of paper PMC8728848
# The full list was thinned out, with the strongest signals kept by preference.
# Legend:
# Experiment in all cases: glycan array binding signal (z-score within array); higher = stronger binding
# Details in all cases: glycan notation: IUPAC condensed, linker removed
# [1] = biological target: Fuc(a1-2)Gal(b1-3)GalNAc(a1-3)[Fuc(a1-2)]Gal(b1-4)GlcNAc
# In short: (§1)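 Glycan array binding is given as a within-array Z-score, which can be read as non-binding when negative. The arrays, 3228 of them, came from the Consortium for Functional Glycomics database and were retained only where the protein sequence was available. Z-scores were averaged across arrays of the same protein sequence at different concentrations or buffers and across linkers.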
# [2] = biological target: Fuc(a1-2)Gal(b1-3)GlcNAc(b1-3)[Gal(b1-4)GlcNAc(b1-6)]Gal(b1-4)Glc
# In short: as §1
# [3] = biological target: Fuc(a1-2)Gal(b1-3)[Fuc(a1-4)]GlcNAc(b1-3)[Gal(b1-4)GlcNAc(b1-6)]Gal(b1-4)Glc
# In short: as §1
# Fuc(a1-2)Gal(b1-4)Glc6S = biological target: Fuc(a1-2)Gal(b1-4)Glc6S
# In short: as §1
# [4] = biological target: Fuc(a1-2)Gal(b1-4)GlcNAc(b1-2)Man(a1-3)[Fuc(a1-2)Gal(b1-4)GlcNAc(b1-2)Man(a1-6)]Man(b1-4)GlcNAc(b1-4)GlcNAc
# In short: as §1
# [5] = biological target: Fuc(a1-2)Gal(b1-4)GlcNAc(b1-2)[Fuc(a1-2)Gal(b1-4)GlcNAc(b1-4)]Man(a1-3)[Fuc(a1-2)Gal(b1-4)GlcNAc(b1-2)Man(a1-6)]Man(b1-4)GlcNAc(b1-4)GlcNAc
# In short: as §1
# [6] = biological target: Fuc(a1-2)Gal(b1-4)GlcNAc(b1-3)Gal(b1-4)GlcNAc(b1-2)Man(a1-3)[Fuc(a1-2)Gal(b1-4)GlcNAc(b1-3)Gal(b1-4)GlcNAc(b1-2)Man(a1-6)]Man(b1-4)GlcNAc(b1-4)GlcNAc
# In short: as §1
# [7] = biological target: Fuc(a1-2)Gal(b1-4)GlcNAc(b1-3)Gal(b1-4)GlcNAc(b1-3)Gal(b1-4)GlcNAc
# In short: as §1
# [8] = biological target: Fuc(a1-2)Gal(b1-4)GlcNAc(b1-6)GalNAc
# In short: as §1
# [9] = biological target: Fuc(a1-2)[GalNAc(a1-3)]Gal(b1-4)GlcNAc(b1-3)Gal(b1-4)GlcNAc
# In short: as §1
# [10] = biological target: Fuc(a1-2)[GalNAc(b1-3)]Gal
# In short: as §1
# [11] = biological target: Fuc(a1-3)[Gal(b1-4)]Glc6S
# In short: as §1
# [12] = biological target: Fuc(a1-3)[Gal(b1-4)]GlcNAc
# In short: as §1
# [13] = biological target: Fuc(a1-3)[Gal3S(b1-4)]GlcNAc6S
# In short: as §1
# [14] = biological target: Gal(a1-3)[Gal(a1-4)]Gal(b1-4)GlcNAc
# In short: as §1
# Gal(a1-4)Gal(b1-4)Glc = biological target: Gal(a1-4)Gal(b1-4)Glc
# In short: as §1
# Gal(a1-4)GlcNAc = biological target: Gal(a1-4)GlcNAc
# In short: as §1
# Gal(a1-6)Glc = biological target: Gal(a1-6)Glc
# In short: as §1
# [15] = biological target: Gal(b1-3)GalNAc(b1-4)Gal(b1-4)Glc
# In short: as §1
# Gal(b1-3)GlcNAc = biological target: Gal(b1-3)GlcNAc
# In short: as §1
# [16] = biological target: Gal(b1-3)[Fuc(a1-4)]GlcNAc
# In short: as §1
# [17] = biological target: Gal(b1-3)[Fuc(a1-4)]GlcNAc(b1-3)Gal(b1-3)[Fuc(a1-4)]GlcNAc
# In short: as §1
# [18] = biological target: Gal(b1-3)[Neu5Ac(a2-6)]GlcNAc(b1-4)Gal(b1-4)Glc
# In short: as §1
# Gal(b1-4)Glc6S = biological target: Gal(b1-4)Glc6S
# In short: as §1
# [19] = biological target: Gal(b1-4)GlcNAc(b1-2)Man(a1-3)[Gal(b1-4)GlcNAc(b1-2)Man(a1-6)][Gal(b1-4)GlcNAc(b1-4)]Man(b1-4)GlcNAc(b1-4)[Fuc(a1-6)]GlcNAc
# In short: as §1
# [20] = biological target: Gal(b1-4)GlcNAc(b1-3)Gal(b1-4)GlcNAc(b1-2)[Gal(b1-4)GlcNAc(b1-3)Gal(b1-4)GlcNAc(b1-6)]Man(a1-6)[Gal(b1-4)GlcNAc(b1-3)Gal(b1-4)GlcNAc(b1-2)Man(a1-3)]Man(b1-4)GlcNAc(b1-4)[Fuc(a1-6)]GlcNAc
# In short: as §1
# [21] = biological target: Gal(b1-4)GlcNAc(b1-3)Gal(b1-4)GlcNAc(b1-3)Gal(b1-4)GlcNAc(b1-3)Gal(b1-4)GlcNAc(b1-3)Gal(b1-4)GlcNAc(b1-2)[Gal(b1-4)GlcNAc(b1-3)Gal(b1-4)GlcNAc(b1-3)Gal(b1-4)GlcNAc(b1-3)Gal(b1-4)GlcNAc(b1-3)Gal(b1-4)GlcNAc(b1-6)]Man(a1-6)[Gal(b1-4)GlcNAc(b1-3)Gal(b1-4)GlcNAc(b1-3)Gal(b1-4)GlcNAc(b1-3)Gal(b1-4)GlcNAc(b1-3)Gal(b1-4)GlcNAc(b1-2)Man(a1-3)]Man(b1-4)GlcNAc(b1-4)[Fuc(a1-6)]GlcNAc
# In short: as §1
# Gal4S6S(b1-4)GlcNAc = biological target: Gal4S6S(b1-4)GlcNAc
# In short: as §1
# [22] = biological target: GalNAc(a1-3)GalNAc(b1-3)Gal(a1-4)Gal(b1-4)GlcNAc
# In short: as §1
# [23] = biological target: GalNAc(b1-4)GlcNAc(b1-2)Man(a1-3)[GalNAc(b1-4)GlcNAc(b1-2)Man(a1-6)]Man(b1-4)GlcNAc(b1-4)GlcNAc
# In short: as §1
binder,measurement,setting,value
Vd7LysM (Verticillium dahliae) (protein) RRGPEPKYPPAAGTSSYCSYWVDYEGDKSCSRVLEDNVVVLKDFARWNPTVGADCSGIKAGNSYCVEAFGEPEPIEVTTTTRAATTTTQPTATTTTFANGIATPQPTQSGMVTNCNKFHWIAEGVSCSQVISFQKITLADFVKWNPSVKSDCSGMWAGVNVCVGVVGSSTDTAKPTTTAPSNGVVTPQPTQPSMVTNCNKFHWIAKGVTCQQVISYQKISLADFVKWNPSVLSDCSGMWAEVQVCVGVIGSTPTTLATTTTTAGNGVSTPLPTQPGMVTNCAKFHWVAKGVTCNQIYSFQKITLEQFVSYNPTVKSDCSGMQAEVQVCVGLIAGTTPTTTRPPTTTAPGNGVSTPQPTQPGMVTNCAKFHWVAKGVTCNQIYSFQKITLEQFVSFNPTVKSDCTGMQAEVNVCVGLIGGNPTPTQTGNGIATPTPIQPGMVSNCKKFHWIAQGVTCQQVISFQKITLADFVKWNTGVGSDCRTMWAETNVCVGV,glycan array binding signal (z-score),[1],-0.691
same,glycan array binding signal (z-score),[2],-0.772
same,glycan array binding signal (z-score),[3],-1.91
same,glycan array binding signal (z-score),Fuc(a1-2)Gal(b1-4)Glc6S,2.67
same,glycan array binding signal (z-score),[4],2.13
same,glycan array binding signal (z-score),[5],-0.492
same,glycan array binding signal (z-score),[6],0.254
same,glycan array binding signal (z-score),[7],3.25
same,glycan array binding signal (z-score),[8],0.512
same,glycan array binding signal (z-score),[9],1.94
same,glycan array binding signal (z-score),[10],0.38
same,glycan array binding signal (z-score),[11],0.721
same,glycan array binding signal (z-score),[12],-0.68
same,glycan array binding signal (z-score),[13],1.04
same,glycan array binding signal (z-score),[14],-0.317
same,glycan array binding signal (z-score),Gal(a1-4)Gal(b1-4)Glc,3.04
same,glycan array binding signal (z-score),Gal(a1-4)GlcNAc,0.386
same,glycan array binding signal (z-score),Gal(a1-6)Glc,-1.58
same,glycan array binding signal (z-score),[15],2.86
same,glycan array binding signal (z-score),Gal(b1-3)GlcNAc,-0.186
same,glycan array binding signal (z-score),[16],-0.618
same,glycan array binding signal (z-score),[17],1.63
same,glycan array binding signal (z-score),[18],-0.885
same,glycan array binding signal (z-score),Gal(b1-4)Glc6S,0.592
same,glycan array binding signal (z-score),[19],-0.393
same,glycan array binding signal (z-score),[20],2.56
same,glycan array binding signal (z-score),[21],4.04
same,glycan array binding signal (z-score),Gal4S6S(b1-4)GlcNAc,0.198
same,glycan array binding signal (z-score),[22],0.706
same,glycan array binding signal (z-score),[23],-1.23
